Shown are actives, neighbours in structure and some others; about 2.3% of the full set was active somewhere.
A549 tox: Nrf2 qHTS screen for inhibitors: counterscreen for cytotoxicity | A549 ARE-Fluc cells, CellTiter-Fluor viability, 18-24 h | Potency, µM (titrated, usually from 46 µM), most hits filed as inhibitors | 390,000 compounds, 0.16% hits | AID 504648, 2011
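A549 ARE_Fluc cells in 5% FBS OPTI-MEM were exposed to compounds in concentration-response for 18-24 h at 37 deg C. Viability was read by CellTiter-Fluor fluorescence (Ex 405/Em 525) after 30 min, before the luciferase read.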
Nrf2 inh: Nrf2 qHTS screen for inhibitors; A549 ARE-Fluc reporter, luciferase luminescence, 18-24 h; Potency, µM (doses to about 46 µM), hits mostly inhibitors; AID 504444, 2011; 360,000 compounds, 2.1% hits; also: nearly all actives have a fitted effect of over 60% in size
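Concentration-response testing used A549 ARE_Fluc cells at 5000 cells/well. Following an 18-24 h compound incubation, viability was read by fluorescence (Ex 405/Em 525) and luciferase output by luminescence.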
miR-21 act: qHTS Assay for Modulators of miRNAs and/orActivators of miR-21 | HeLa miR-21 FLuc reporter, luciferase, 48 h | Potency, µM (doses to about 38.3 µM), actives largely listed as activators | 340,000 tested, under 10 active | AID 2288, 2010;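 also: miR-21 action dims this reporter so a rising signal means less miR-21 action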
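HeLa miR-21-FLuc reporter line, endogenous miR-21; 2000 cells/well in DMEM/10% FBS; compound titration up to ~40uM final, 48 h, 37 degree Celsius; luciferase detection reagent, 15 min lysis, CCD luminescence.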
Mito fusion yeast: qHTS Assay for Small Molecule Inhibitors of Mitochondrial Division or Activators of Mitochondrial Fusion. S. cerevisiae fusion-defective mutant growth rescue, CellTiterGlo 48 h. Potency, µM (titrated, usually from 46.1 µM), most hits filed as activators. 320,000 compounds, 0.23% hits. AID 485298, 2010; also: nearly all actives have a fitted effect of over 45% in size
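Read-out: ATP-based luminescence (CellTiterGlo, 10 min ambient) reporting growth of fusion-defective ts yeast after 48 hours at 37C on glycerol/ethanol YPEG medium in the presence of compound.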
Glioma ERSR ind: qHTS for Inducers of the Endoplasmic Reticulum Stress Response (ERSR) in Human Glioma: qHTS | 420,000 compounds, 0.02% hits | AID 602332, 2012 | Potency, µM, hits mostly activators | U87-MG GRP78 promoter luciferase reporter, 16 h; also: series mostly up to about 76 µM; nearly all actives have a fitted effect of over 35% in size
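Stably transfected U87-MG glioma cells carrying a GRP78-based luciferase sensor; 16 h compound incubation. Luminescence end-point read 10 min after Bright-Glo addition at room temperature.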
Nrf2 activator: qHTS of Nrf2 Activators; AREc32 ARE-luciferase reporter (MCF7-derived line), luminescence, 24 h; Potency, µM (series often up to 46.1 µM), usual class: activators; 410,000 compounds, 0.31% hits; AID 624171, 2012; also: nearly all actives have a fitted effect of over 65% in size
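For detection, Steady-Glo was added and plates sat 30 min at RT; before that, AREc32_Fluc cells grown overnight in OPTI-MEM/5% FBS had been treated with 23 nL compound for 24 hr at 37 deg C.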
Numbers stand for hits; - = inactive; ? = inconclusive; . = not tested or not shown; ! = not active in a repeat; [ ] = dose if it differs, or a comment. Calls follow the shape of the dose curve; as a rule, active = well fitted curve in the direction sought with a large enough effect; inconclusive = small, poorly fitted or top-dose-only effect, or another doubt; inactive = no such curve, though single readings can be large; an effect the other way counts as inactive or inconclusive.

SMILES | A549 tox | Nrf2 inh | miR-21 act | Mito fusion yeast | Glioma ERSR ind | Nrf2 activator
CC(=O)Nc1ccc(NC(=O)c2csc([C@@H]3O[C@H](CO)[C@H](O)[C@H](O)[C@H]3O)n2)cc1 | . | . | . | . | - | -
Cn1c(=O)c(=O)n(C)c2cc(S(=O)(=O)N3CCC(Cc4ccccc4)CC3)ccc21 | - | - | - | - | - | -
Cc1cc(NCc2ccccn2)n2nc(C)c(-c3ccc(Cl)cc3)c2n1 | - | 16µM | ? | - | - | -
N#Cc1ccsc1NC(=O)CN(Cc1ccccc1)Cc1ccccc1 | - | - | - | - | - | -
O=S(=O)(c1ccccc1F)N1CCN(C(=S)NCc2ccccc2)CC1 | - | - | - | - | - | -
Cc1ccccc1N(C(=O)c1cccs1)c1nc2ccccc2s1 | - | - | - | ? | - | -
O=C(CSCC(=O)N1CCCc2ccccc21)Nc1nc(-c2ccccc2)cs1 | - | ? | - | 18µM | - | -
COc1cc(/C=C/C(=O)Nc2ccc(OC)c(S(=O)(=O)N3CCOCC3)c2)ccc1OC(F)F | - | 18µM | . | . | - | -
CSc1ccc(C2c3[nH]c4ccccc4c3CCN2C(=O)c2cc(C)n(C)n2)cc1 (configuration not stated) | . | . | - | - | . | .
CC(=NNc1nc2ccccc2o1)c1cc2ccccc2cn1 | 10µM | ? | . | . | ? | -
CCN(CC)S(=O)(=O)c1cccc(-c2nnc(SCCCC(=O)c3ccccc3)o2)c1 | - | ? | - | - | - | -
Cc1cnc([N+](=O)[O-])n1CCOC(=O)NC(=O)c1c(F)cccc1F | - | - | - | - | - | -
CC1(C)O[C@H]2C[C@@H]3[C@H]4CCC5=CC(=O)CC[C@@]5(C)[C@]4(F)[C@@H](O)C[C@@]3(C)[C@@]2(C(=O)CCl)O1 | . | . | . | . | - | .
CN(CCO)c1cc(N2CCC3(CC2)OCCO3)c2nonc2c1[N+](=O)[O-] | - | - | - | - | - | -
CCNC(=S)Nc1ccc(Cl)c([N+](=O)[O-])c1 | ? | 18µM | - | - | - | -
CC(Oc1ccc(Br)cc1)C(=O)Nc1nc(-c2ccccn2)cs1 (configuration not stated) | ? | 16.4µM | - | - | - | ?
CC(C)(C)OC(=O)NCCCCCNC(=O)c1nc[nH]c1C(=O)NCc1ccc(CNC(=O)OC(C)(C)C)cc1 | ? | 13µM | . | . | - | -
CCCCC(C)(C)[C@H](O)/C=C/[C@H]1[C@H](O)CC(=O)[C@@H]1C/C=C\CCCC(=O)O | . | . | . | . | - | .
CC(CNS(=O)(=O)c1ccccc1)Sc1nncn1C (configuration not stated) | - | - | - | - | - | -
CCN(CC)CC#CCOC(=O)C(O)(c1ccccc1)C1CCCCC1 (configuration not stated) | - | - | - | 23µM! | - | -
COC(=O)c1sc(N2C(=O)C(O)=C(C(=O)c3ccc(C)o3)C2c2cccs2)nc1C (configuration not stated) | ? | 21µM | - | - | - | -
CCOC(=O)Cc1csc(NC(=O)CSc2ncnc3c2cnn3-c2ccccc2Cl)n1 | - | 21µM | - | - | - | -
Fc1ccc(COc2cccc(CNCc3ccncc3)c2)cc1 | - | 15µM | - | - | - | -
O=C1c2ccccc2C(O)N1c1cccnc1 (configuration not stated) | - | - | - | - | - | -
CCc1nc2c(OCc3ccc(C#N)cc3)cccn2c1N(C)C(=O)c1ccco1 | . | . | . | . | - | -[9.22 µM]
CCc1nnc(NC(=O)c2cc(S(=O)(=O)N(CC)CC)ccc2Cl)s1 | - | 16µM | - | - | - | -
CCc1ccc(/C=C/C(=O)c2c(C)cc(C)[nH]c2=O)cc1 | - | 18.4µM | ? | - | - | -
Cc1nn2c(SCC(=O)c3cccs3)cc(C(C)(C)C)nc2c1-c1ccccc1 | ? | 21µM | - | - | - | -
